Compound activity (PubChem BioAssay)
In the library only some 18% were active in any assay of this set; here they are far more common.
Six1-Eya2 blk – inhibitors of human Six1/Eya2 interaction; activity change, % (test concentration not listed); Q15475+O00167; AlphaScreen GST-Six1/His-Eya2 binding, biochemical; active compounds read low; hit rate 0.56% among 360,000; in the data active = activity change below about -65%; inconclusive = mostly about -30% to -63%
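GST-Six1 + His-Eya2 (5X stock: 250/500 nM); Tris pH 8.0, 300 mM NaCl, 0.05% BSA, 0.02% Tween 20; GSH donor/Ni acceptor beads; 1 h 37 °C dark; AlphaScreen readout.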
IL1B secr inh – blocks inflammasome-driven IL-1 beta release; THP-1 LPS/ATP IL-1B secretion, AlphaLISA, 16 h; active compounds read low; activity change, % at 57.5 µM; hit rate 4.7% among 360,000; AID 743279; in the data active = activity change below about -50%; inconclusive = mostly about -30% to -49%
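Secreted IL-1B measured by AlphaLISA bead assay after 16 h compound exposure of THP-1 cells; compounds (final up to 57.5 uM) added 1 h before LPS (250 ng/mL) and ATP (1.25 mM) stimulation; lower signal means less secretion.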
TDP1 inh – inhibitors of human tyrosyl-DNA phosphodiesterase TDP1. recombinant TDP1, AlphaScreen DNA substrate cleavage. Potency, µM (top dose mostly 130 µM), actives largely listed as inhibitors. hit rate 0.28% among 350,000; note: nearly all actives have a fitted effect of over 40% in size
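Tdp1 1 nM final; 15 min RT w/ cpd; substrate 15 nM, 5 min; beads 10 ug/ml, 10 min; AlphaScreen read. Neg ctrl: no enzyme.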
CtBP-E1A inh – blocks the CtBP interaction with E1A | AlphaScreen GST-E1A/His-CtBP binding, 1536-well; active compounds read low | activity change, % (concentration not given with the values) | hit rate 0.49% among 340,000 | AID 651724; in the data active = activity change below about -65%; inconclusive = mostly about -30% to -63%
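Homogeneous bead-based format: GST-tagged E1A captured on glutathione donor beads, His-tagged CtBP on nickel acceptor beads; compounds precede bead addition by 2 h at 37 °C.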
DT40 TDP1 CPT – growth inhibition of DT40 Tdp1-/-;hTDP1 cells with camptothecin (screen for TDP1 inhibitors) | chicken DT40 Tdp1-/-;hTDP1 cells + 20 nM CPT, ATP luminescence, 48 h | Potency, µM (doses to about 46.2 µM), actives largely listed as inhibitors | hit rate 12% among 420,000; note: nearly all actives have a fitted effect of over 55% in size
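Chicken DT40 Tdp1-/- cells complemented with human TDP1, 400 cells/well, exposed to compounds plus 20 nM camptothecin for at least 48 h at 37 C; viability read as ATP content by CellTiter-Glo luminescence.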
TDP1 cell noCPT – qHTS for Inhibitors of human tyrosyl-DNA phosphodiesterase 1 (TDP1): qHTS in cells in absence of CPT | hit rate 15% among 420,000 | Potency, µM (top dose mostly 46.2 µM), actives largely listed as inhibitors | DT40 Tdp1-/- hTDP1 cells, no CPT, ATP luminescence, 48 h; note: nearly all actives have a fitted effect of over 55% in size
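Growth of hTDP1-complemented DT40 Tdp1-knockout cells is measured by ATP luminescence after at least 48 hr compound exposure at 37 °C, with DMSO substituting for the 20 nM CPT used in the parallel screen.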
Large screens that a line does not name were inactive. Unless noted, calls come from the whole dose curve; as a rule, active = well fitted curve in the direction sought with a large enough effect; inconclusive = small, poorly fitted or top-dose-only effect, or another doubt; inactive = no such curve, though single readings can be large; an effect the other way counts as inactive or inconclusive.

COc1ccc(-n2nnnc2C(c2cc3ccccc3o2)N2CCN(C/C=C/c3ccccc3)CC2)cc1 (stereo not drawn)	DT40 TDP1 CPT 23.1µM, TDP1 cell noCPT 14.6µM (no result: TDP1 inh)
CCOc1ccc(NC(=O)c2ccccc2OCC(=O)c2ccccc2)cc1	DT40 TDP1 CPT 23µM, TDP1 cell noCPT 16µM
COc1ccc(Nc2nc(NCC3CCCO3)c3ccccc3n2)c(OC)c1 (stereo not drawn)	DT40 TDP1 CPT 16µM, TDP1 cell noCPT 15µM (no result: IL1B secr inh)
Cc1cccc(NC(=O)c2nc[nH]c2C(=O)NC2CCN(C(=O)OC(C)(C)C)CC2)c1	none
CN1CCN(S(=O)(=O)c2cnccc2N2CCN(c3cccc(Cl)c3)CC2)CC1	IL1B secr inh -50.5, DT40 TDP1 CPT 18.4µM, TDP1 cell noCPT 18.4µM
S=c1[nH]nc(-c2ccc(Cl)cc2)n1/N=C/C=C/c1ccco1	DT40 TDP1 CPT inconclusive, TDP1 cell noCPT 21µM
COc1ccc(NC(=O)CSc2nc(-c3ccccc3)[nH]c2-c2ccccc2)cc1OC	DT40 TDP1 CPT 15µM, TDP1 cell noCPT 8.2µM (no result: Six1-Eya2 blk, IL1B secr inh, CtBP-E1A inh)
COc1cc(C2=NOC(C(=O)Nc3ccc(C)cc3)C2)cc(OC)c1OC (stereo not drawn)	DT40 TDP1 CPT 13µM, TDP1 cell noCPT 11µM
NC1=NC(=O)/C(=C\c2ccc(O)c([N+](=O)[O-])c2)S1	Six1-Eya2 blk -76, CtBP-E1A inh -82
CCN(C(=O)CSc1ncccc1C(=O)OC(C)C)c1cccc(C)c1	DT40 TDP1 CPT 21µM, TDP1 cell noCPT inconclusive
CN1CCN(C(=S)c2ccc([N+](=O)[O-])cc2)CC1	none
Cc1ccc(OCc2ccccc2C)c([N+](=O)[O-])n1	TDP1 cell noCPT inconclusive
CCOc1ccc(OCC)c(NC(=O)C2CCCN2S(=O)(=O)c2cccc3cccnc23)c1 (stereo not drawn)	CtBP-E1A inh inconclusive, DT40 TDP1 CPT 15µM, TDP1 cell noCPT 18µM
CCC(=O)N1CCc2cc(S(=O)(=O)CCC(=O)N3CCN(c4cc(C)ccc4C)CC3)ccc21	DT40 TDP1 CPT inconclusive, TDP1 cell noCPT inconclusive (no result: Six1-Eya2 blk, IL1B secr inh, CtBP-E1A inh)
CCN(CC)S(=O)(=O)c1ccc(N2CC(C(=O)N3CCOCC3)CC2=O)cc1 (stereo not drawn)	none
Cn1c(SCC(=O)N2CCOCC2)nc2sc3c(c2c1=O)CCCC3	DT40 TDP1 CPT 9.2µM, TDP1 cell noCPT 23µM
O=C(c1ccc(F)cc1)N1CCCN(c2nc(-c3ccccc3)ns2)CC1	DT40 TDP1 CPT inconclusive (no result: CtBP-E1A inh)
O=C(NCc1ccc(F)cc1)c1ccc2c(=O)n3c(nc2c1)CCCCC3	none (no result: TDP1 inh)
CCCn1nc2cc(C(=O)NCCc3cccs3)ccc2c1OCC	TDP1 cell noCPT 18µM (no result: CtBP-E1A inh)
COc1ccc(C(=O)c2cc([N+](=O)[O-])ccc2N2CCN(C)CC2)cc1	DT40 TDP1 CPT 2.6µM, TDP1 cell noCPT 3.3µM
Cc1onc(-c2ccccc2)c1C(=O)N1CCN(C(=O)c2ccco2)CC1	none
Cc1ccc(C(=O)CSc2nnc(-c3ccc4[nH]c(C)c(C)c4c3)o2)cc1C	DT40 TDP1 CPT inconclusive, TDP1 cell noCPT 26µM
CC(C)(C)n1nnnc1C(c1cccs1)N1CCN(C/C=C/c2ccccc2)CC1 (stereo not drawn)	DT40 TDP1 CPT inconclusive, TDP1 cell noCPT inconclusive (no result: TDP1 inh)
CCOc1c2ccc(C(=O)NCC34CC5CC(CC(C5)C3)C4)cc2nn1CC	IL1B secr inh inconclusive, DT40 TDP1 CPT 29µM, TDP1 cell noCPT 16µM
O=C(Cn1ncc(Cl)c(Cl)c1=O)NCC1CCCCC1	IL1B secr inh -103, DT40 TDP1 CPT 2.6µM, TDP1 cell noCPT 1.8µM
Cc1ccccc1CNC(=O)c1ccc(Cn2c(SCc3ccccc3)nc3cccnc32)cc1	DT40 TDP1 CPT inconclusive, TDP1 cell noCPT inconclusive (no result: Six1-Eya2 blk, IL1B secr inh, CtBP-E1A inh)
Cn1c(N)c(C(=O)COC(=O)c2ccc(OC(F)F)cc2)c(=O)n(C)c1=O	TDP1 cell noCPT inconclusive (no result: CtBP-E1A inh)
O=C(O)c1cccc2cccc(-c3c4ccc(=O)c(O)c-4oc4c(O)c(O)ccc34)c12	Six1-Eya2 blk -75.6, DT40 TDP1 CPT 10.3µM, TDP1 cell noCPT 7.31µM (no result: TDP1 inh)
CCN1CCN(CCCNC(=O)c2cnn(-c3ccccc3Cl)c2C2CCN(C(=O)OC(C)(C)C)CC2)CC1	DT40 TDP1 CPT inconclusive (no result: Six1-Eya2 blk, IL1B secr inh, CtBP-E1A inh)
CCOc1ccc2nc(N3CCC(C(=O)NC4CCCCC4)CC3)sc2c1	DT40 TDP1 CPT inconclusive, TDP1 cell noCPT inconclusive (no result: CtBP-E1A inh)
O=C(CCc1ccccc1)Nc1nc2c(F)cc(F)cc2s1	DT40 TDP1 CPT inconclusive, TDP1 cell noCPT 13µM
CC1=CC(C)(C)N2C(=O)C3(N=C(N)NC(Nc4ccccc4)=N3)c3cc(C)cc1c32 (stereo not drawn)	IL1B secr inh -78, DT40 TDP1 CPT inconclusive, TDP1 cell noCPT 18µM
COc1ccc(C2CC(=O)Nc3cc(OC)c(OC)cc32)cc1 (stereo not drawn)	IL1B secr inh inconclusive (no result: TDP1 inh)
Cc1ccc(Cl)cc1N1CCN(C(=O)c2cn(C)c3ccc(S(=O)(=O)N4CCC(C)CC4)cc3c2=O)CC1	none (no result: Six1-Eya2 blk, IL1B secr inh, CtBP-E1A inh)
O=C1OCc2ccc(NC(=O)c3sccc3Cl)cc21	none (no result: TDP1 inh, CtBP-E1A inh)
CC[C@@H](C(=O)n1nc(C)cc1C)[C@H](NS(=O)(=O)c1ccc(C)cc1)c1ccccc1	DT40 TDP1 CPT inconclusive, TDP1 cell noCPT 21µM
COCC(C)n1c(SCc2ccc(OC)c(F)c2)nc2ccccc2c1=O (stereo not drawn)	DT40 TDP1 CPT 5.8µM, TDP1 cell noCPT 4.1µM
Cc1cc(-c2n[nH]c(=S)n2/N=C/C=C/c2ccco2)n[nH]1	none
Nc1ccc2cc3ccc(N)cc3nc2c1	DT40 TDP1 CPT 5.3µM, TDP1 cell noCPT 2.7µM (no result: Six1-Eya2 blk, IL1B secr inh, CtBP-E1A inh)
COC(=O)c1cn(NC(=O)c2cc([N+](=O)[O-])ccc2F)c(=O)c2ccccc12	IL1B secr inh -93.0, DT40 TDP1 CPT 3.26µM, TDP1 cell noCPT 4.61µM
O=C(NC(=S)Nc1ccc(S(=O)(=O)N2CCCCCC2)cc1)c1cccs1	DT40 TDP1 CPT inconclusive, TDP1 cell noCPT 20.6µM
COc1cc(NC(=O)Cc2cccs2)ccc1-n1cnnn1	none
Cc1nnc(SC2CC(=O)N(c3ccccc3)C2=O)s1 (stereo not drawn)	DT40 TDP1 CPT 3.66µM, TDP1 cell noCPT 20.6µM
CN(C)CC(C)(C)CNc1ccc(S(=O)(=O)N2CCCC2)cn1	none
Cc1nc2nncn2c(NCc2ccc(F)cc2)c1C	DT40 TDP1 CPT 5.2µM, TDP1 cell noCPT 4.1µM (no result: Six1-Eya2 blk, IL1B secr inh, CtBP-E1A inh)
O=C(NCCc1ccccc1)C1(c2ccccc2)CCCC1	TDP1 cell noCPT inconclusive (no result: TDP1 inh)
S=C(NCCc1ccccn1)NC1CCCCC1	none
CC(=O)N(C(C)=O)n1c(/C=C/c2ccc([N+](=O)[O-])cc2)nc2ccccc2c1=O	CtBP-E1A inh inconclusive, DT40 TDP1 CPT inconclusive, TDP1 cell noCPT inconclusive
